Rango complex inh: inhibitors of Rango-importin beta complex formation; Q14974; Rango CFP/YFP FRET sensor + importin beta, 45 min; Potency, µM (doses to about 92.2 µM), for the others: at the top dose inhibition of complex formation; 340,000 tested, 0.031% active;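 note: potency is the fitted concentration of half-maximal effect; 0% = DMSO wells and 100% = buffer wells lacking importin beta; nearly all actives have a fitted effect of over 15% in size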
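FRET biosensor (snurportin 1 IBB flanked by EYFP and cerulean), 50 nM, with compound 5 min, then 0.125 microM importin beta in PBS, 1 mM DTT, 0.02% Tween-20, 0.1% BSA. CFP/YFP ratio read after 45 min at room temperature; pre-read flags interference.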
D3 antag: antagonists of human D3 dopamine receptor. P35462. 360,000 tested, 2.5% active. D3R cells, DiscoveRx beta-arrestin luminescence, antagonist mode; stronger effect = lower value. max response, negative = inhibition, %; in the data active = max response below about -50%; inconclusive = no clear call, values can overlap the other calls; note: % is set by controls: 0 for no effect and ±100 for the full control effect
Target sequence (P35462 whole entry, looked up): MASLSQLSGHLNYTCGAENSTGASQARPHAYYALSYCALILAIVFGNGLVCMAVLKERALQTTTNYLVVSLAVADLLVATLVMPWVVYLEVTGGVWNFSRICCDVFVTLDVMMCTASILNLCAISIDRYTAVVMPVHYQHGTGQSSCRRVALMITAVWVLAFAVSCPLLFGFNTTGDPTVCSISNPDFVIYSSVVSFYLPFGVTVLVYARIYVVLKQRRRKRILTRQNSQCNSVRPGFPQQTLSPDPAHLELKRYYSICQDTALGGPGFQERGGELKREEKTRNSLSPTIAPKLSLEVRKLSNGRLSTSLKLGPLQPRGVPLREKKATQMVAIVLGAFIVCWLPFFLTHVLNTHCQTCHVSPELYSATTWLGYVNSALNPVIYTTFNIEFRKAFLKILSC
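Cells expressing the human receptor were seeded at 1500 cells/well, incubated overnight at 37 degrees C in 5% CO2, then exposed to library compounds with dopamine controls for 90 minutes at 37 degrees C before luminescent detection.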
DRD3 agonist: agonists of human D3 dopamine receptor. AID 652048. D3R DiscoveRx beta-arrestin cells, luminescence, 90 min. max activation, %. P35462. 410,000 tested, 0.58% active; in the data active = max activation above about 30%; note: 0% is about no effect
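Agonist-mode cell screen: cells plated at 1500/well and incubated overnight at 37 °C, then exposed to library compounds for 90 min at 37 °C. Detection reagent was added for 30–60 min at room temperature, and luminescence was read.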
PTAP TSG101 blk: blocks PTAP/TSG101 interaction to inhibit HIV-1 budding; Fluorescence polarization, FITC-PTAP peptide / Tsg101 binding; AID 493005; Q99816; 340,000 tested, under 10 active; Potency, µM (titrated, usually from 115 µM), for inactives: at the top dose activity change, negative = inhibition, actives largely listed as inhibitors; active = well fitted inhibition curve with a large enough effect in the main read-out, with a control signal flat, not every such curve was filed as active; inconclusive = small, poorly fitted or top-dose-only effect, or effect the other way, or a change in a side signal; inactive = no such curve, though single readings can be large or run the other way; note: potency is the fitted concentration of half-maximal effect; % of control where 0% means no effect
Target sequence (Q99816 whole entry, looked up): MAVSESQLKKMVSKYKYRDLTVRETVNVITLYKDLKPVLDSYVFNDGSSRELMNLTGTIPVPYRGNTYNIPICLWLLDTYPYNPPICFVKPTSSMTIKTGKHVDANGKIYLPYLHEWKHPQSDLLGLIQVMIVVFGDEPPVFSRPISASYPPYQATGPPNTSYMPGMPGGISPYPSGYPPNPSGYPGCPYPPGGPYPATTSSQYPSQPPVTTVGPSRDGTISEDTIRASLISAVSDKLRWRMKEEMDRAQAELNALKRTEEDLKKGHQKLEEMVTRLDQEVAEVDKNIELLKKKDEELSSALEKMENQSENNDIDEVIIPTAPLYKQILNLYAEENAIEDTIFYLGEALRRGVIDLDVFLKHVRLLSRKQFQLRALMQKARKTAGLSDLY
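Fluorescence anisotropy tracks displacement of a FITC-tagged PTAP peptide (50 nM) from the Tsg101 binding domain (10 uM), following a 20 min room-temperature incubation at pH 7.5.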
MmCpn inh: M. maripaludis TRiC chaperonin inhibition; purified Mm-Cpn ATPase, ADP Transcreener TR-FRET; Potency, µM (series often up to 76.9 µM), for the others: at the top dose activity, negative = inhibition, hits mostly inhibitors; 330,000 tested, 0.031% active; active = well fitted inhibition curve with a large enough effect; inconclusive = small, poorly fitted or top-dose-only effect; note: potency is the fitted concentration of half-maximal effect; % is set by controls: 0 for no effect and ±100 for the full control effect; nearly all actives have a fitted effect of over 80% in size
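Purified archaeal Mm-CPN (25nM final) preincubated 10 min at 37degC with compound, then 10uM ATP for 30 min at 37degC; ADP measured by HTRF Transcreener TR-FRET; buffer 30 mM TRIS pH 7.4, 100mM KCl, 5mM MgCl2, 1mM DTT.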
Rango dissoc inh: prevents RanGTP from dissociating the Rango-importin beta complex | O95149+P62826 | Biochemical FRET Rango-importin beta, RanGTP-induced dissociation | Potency, µM (series often up to 46.1 µM), inactives show at the top dose activity change, negative = inhibition | 340,000 tested, 0.071% active | AID 540253; note: potency is the fitted concentration of half-maximal effect; % of control where 0% means no effect; nearly all actives have a fitted effect of over 45% in size
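Rango/importin beta premix (0.1/0.25 uM final), PBS + 1 mM DTT + 0.02% Tween-20 + 0.1% BSA; cpd 5 min RT; FRET pre-read; + RanGTP-RCC1 (0.6 uM Ran, 2 mM GTP, 0.2 uM RCC1); 45 min RT; FRET post-read, ex 430, em 486/530 nm.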
The depositor's hits bear a star; u = inconclusive; x = no result given; ! = not active in a repeat; [ ] = another dose, or the depositor's remark. Most compounds without a hit are left out; they make up all but 2.9% or so of the library. Unless noted, calls come from the whole dose curve.

SMILES | Rango complex inh | D3 antag | DRD3 agonist | PTAP TSG101 blk | MmCpn inh | Rango dissoc inh
CCOc1ccc2[nH]c(=O)c(C(c3nnnn3C3CCCCC3)N3CCN(CC)CC3)cc2c1 (stereo unspecified) | u | 8.1 | -16.5 | -4.6% | -2.1% | u
CCCCCCSc1cc(-c2nc3ccc(C)cn3c2NCc2ccccc2)ccc1OC | u | 40.4 | 61.8*! | 1.2% | -5.2% | u
Cc1ccc(NC2=C/C(=N\S(=O)(=O)c3cccs3)c3ccccc3C2=O)c(C)c1 | -1.4% | -91.3* | -22.5 | -10.4% | -4.2% | -20.6%
COc1ccccc1CNC(=O)c1c2c(nc3ccccc13)C(=O)N(C1CCCCC1)C2 | x | x | -2.2 | x | x | x
CN(C)C(=O)c1ccc2c(c1)N(CC(=O)NCc1ccccc1Cl)C(=O)C1CCCCN21 (stereo unspecified) | x | x | -0.9 | x | x | x
CC(=O)N=c1sc(S(N)(=O)=O)nn1C | -0.9% | -121.2* | -91.3 | -2.0% | -10.2%[15.4 µM] | 8.0%
Clc1cccc(-c2nnc(CN3CCN(c4ccccn4)CC3)o2)c1 | x | x | 95.3* | x | x | x
COc1ccc(NC(=O)N(CCN2CCCC2)Cc2cc3cc(OC)c(OC)cc3[nH]c2=O)cc1 | 4.3% | u | -2.5 | -2.9% | 0.5% | -8.5%
Cc1noc(NS(=O)(=O)c2ccc(NC(=O)c3ccc(Br)cc3)cc2)c1C | x | x | 3.1 | x | x | x
CC(=O)Nc1cc[n+](C(C)C(=O)c2ccccc2)cc1 (stereo unspecified) | 2.4% | u | -18.9 | -4.1% | -0.7% | -10.1%
CCc1ccc(NC(=O)CCNS(=O)(=O)c2cccc3nonc23)cc1 | 1.6% | -63.3* | -16.1 | -8.8% | -3.8% | -2.6%
CCOC(=O)C1=C(C)N=c2s/c(=C\c3ccc(OC(C)=O)cc3)c(=O)n2C1/C=C/c1ccccc1 (stereo unspecified) | u | 4.3 | -11.5 | 1.2% | 1.6% | -16.1%
Cn1c(=O)c2c(SCC(=O)N3CCc4ccccc43)nc(-c3cccc(F)c3)nc2n(C)c1=O | x | x | -0.6 | x | x | x
Cc1cc(NC(=O)CCN2CCN(C/C=C/c3ccccc3)CC2)ccc1Br | -0.2% | -16.8 | -5.2 | 0.0% | -0.2% | u
NC(N)=NCCCC(NC(=O)c1ccccc1)C(=O)Nc1ccc([N+](=O)[O-])cc1 (stereo unspecified) | 2.7% | -93.7* | -43.9 | 3.3% | 1.3% | -8.9%
Cn1nc(C(C)(C)C)cc1C(=O)N1CCCCC1c1cc(C(=O)Nc2cccc(C#N)c2)no1 (stereo unspecified) | x | 38.0 | 8.4 | x | x | x
CN1CCN(c2ccc([N+](=O)[O-])cc2C(=O)c2ccc(Br)cc2)CC1 | -4.7% | -55.7* | -8.6 | -5.9% | 1.0% | -5.5%
CN(C)S(=O)(=O)N(CC(=O)Nc1ccccc1)c1ccccc1 | 0.9% | -54.0* | -9.8 | 3.8% | 0.4% | -15.1%
Cc1cc(C)c2c(CC(=O)N(Cc3ccc(Cl)cc3)Cc3ccco3)coc2c1 | x | x | -14.5 | x | x | x
Cc1cccn2c(=O)c3cc(C#N)c(=N)n(CCCN4CCOCC4)c3nc12 | u | -24.3 | -9.9 | -0.8% | x | u
S=C(Nc1cccc(Cl)c1Cl)NC1CCN(Cc2ccccc2)CC1 | -1.3% | -90.2* | -20.2 | -3.7% | -0.2% | -24.6%
Cc1ccc(NC(=O)CS(=O)CC(=O)N(CC(=O)NC(C)(C)C)c2cccc(C)c2C)cc1 (stereo unspecified) | 3.6% | 2.3 | 32.5* | -3.5% | -2.2% | -3.0%
CCOc1cc(/C=N/NC(=O)c2cc(-c3cccc(OC)c3)nc3ccccc23)ccc1O | 1.1% | 96.4 | 35.1* | -0.5% | x | -9.4%
O=c1c(-c2cccc3ccccc23)[n+]([O-])c2ccccc2n1O | u | -53.0* | -2.0 | -4.2% | -6.6% | u
COc1ccc(C(CNC(=O)c2ccccc2C)N2CCCC2)cc1 (stereo unspecified) | 0.3% | -85.3* | -34.1 | -3.4% | -3.1% | 1.1%
SMILES | Rango complex inh | D3 antag | DRD3 agonist | PTAP TSG101 blk | MmCpn inh | Rango dissoc inh
COc1cc2sc(-c3ccc(S(C)(=O)=O)cc3)c(C(=O)NCCCCO)c2cc1OC | 0.4% | 27.9 | 3.8 | x | -5.0% | 0.7%
COc1cccc(-n2nc(C(N)=O)c(O)cc2=O)c1 | 1.8% | -6.7 | -2.0 | -0.6% | 0.9% | 0.2%
COC(=O)Cc1c(C)c2ccc(O)c(CN3CCCC(C)C3)c2oc1=O (stereo unspecified) | u | -54.1* | -7.7 | -6.5% | -9.8% | u
Cc1oc(-c2cccs2)nc1CN1CCC(c2ccccc2)CC1 | 3.5% | -90.6* | -27.1 | 0.1% | -8.8% | 1.6%
Cc1cccc(N2CCN(C(=O)NC3CCCCC3)CC2)c1C | 1.5% | 3.2 | -4.3 | -13.4% | 1.6% | 14.5%
CCNC(=S)Nc1cc(OCC)c(NC(=O)c2ccco2)cc1OCC | -0.4% | 17.3 | 3.5 | -3.8% | -9.3% | 9.1%
CC(O)(c1cccc(F)c1)c1nc(/C=C/c2ccccc2)cs1 (stereo unspecified) | x | -87.9* | -17.8 | x | x | x
CCN(CC)c1ccc2cc(C=O)c(=O)oc2c1 | u | -55.5* | -4.7 | u | x | u
CCN(CC)S(=O)(=O)c1ccc2c(c1)N(CC(=O)NCc1ccccc1)C(=O)C1CCCCN21 (stereo unspecified) | x | x | -12.5 | x | x | x
COc1ccc(S(=O)(=O)NCC(=O)Nc2ccc3c(c2)OCCO3)cc1OC | 3.9% | -50.2* | -3.0 | -1.8% | 0.4% | 4.1%
c1ccc(-c2nc(NCC3CCCO3)c3ccccc3n2)nc1 (stereo unspecified) | 0.3% | -52.8* | 0.0 | -2.3% | 0.3% | 14.6%
CC1(C)Oc2ccc3ccc(=O)oc3c2/C(=C/NNC(N)=O)C1=O | -2.1% | -111.5* | -35.2 | -1.3% | -3.5% | -3.0%
CCCCC1CCC(C(=O)N2CC(=O)Nc3ccc(Cl)cc3C2c2ccc(F)cc2)CC1 (stereo unspecified) | x | x | 2.7 | x | x | x
Cc1ccc(C)c(NC(=O)CCc2c(C)nn(-c3ccc(N4CCCC4)nn3)c2C)c1 | x | x | 6.9 | x | x | x
CNc1cccc(-c2cccc(O)c2)n1 | x | -53.0* | -15.3 | x | x | x
COc1cccc(C(=O)Nc2ccccc2OCc2cc(=O)n3cc(C)ccc3n2)c1 | x | x | 1.8 | x | x | x

Assay outcomes as filed in PubChem.
